A number with no mark means an inactive call.

In the first assay the test system is MCF10A. Nature of the assay: perturbation Mahalanobis distance of morphological profile vs DMSO controls (Mahalanobis distance (SD units)); higher = stronger morphological change, active = 7 or more. To be noted: screen batch: Batch1_Mahalanobis_Distance; 72 h. The procedure:
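MCF10A cells were seeded onto drugs dispensed acoustically into 384-well plates, using one dose per drug chosen from its human peak plasma concentration, and incubated for 72 h at 37 °C. Cells were stained for DNA, tubulin and mitochondria and imaged; 78 CellProfiler features were extracted, plate-normalised and compared with DMSO wells.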
As to `COc1cc(C(=O)NCc2ccc(OCCN(C)C)cc2)cc(OC)c1OC` [Trimethobenzamide] (257.426.762 µM), the “perturbation Mahalanobis distance” value was 2.9. The same measure, in the same setting: under `CCC1(c2ccccc2)NC(=O)N(C)C1=O` (stereo unspecified) [Mephenytoin] (343.8 µM) stands 3.16; under `O=C1C(=O)c2ccccc2C(O)=C1C1CCC(c2ccc(Cl)cc2)CC1` (stereo unspecified) [Atovaquone] (37.9 µM), 3.34; under `COC(=O)[C@H](c1ccccc1Cl)N1CCc2sccc2C1` [Clopidogrel] (0.12 µM), 3.1. On to `NC12CC3CC(CC(C3)C1)C2` [Amantadine] (19.85 µM), for which the “perturbation Mahalanobis distance” value is 2.66. On the same count and under the same terms, under `O=C1CC2(CCCC2)CC(=O)N1CCCCN1CCN(c2ncccn2)CC1` [Buspirone] (0.05 µM) stands 1.84; under `CC/C(=C(\c1ccccc1)c1ccc(OCCN(C)C)cc1)c1ccccc1` [Tamoxifen] (6.7 µM), 2.61. Turning to `C[C@H]1O[C@@H](O[C@H]2[C@@H](O)C[C@H](O[C@H]3[C@@H](O)C[C@H](O[C@H]4CC[C@@]5(C)[C@H](CC[C@@H]6[C@@H]5CC[C@]5(C)[C@@H](C7=CC(=O)OC7)CC[C@]65O)C4)O[C@@H]3C)O[C@@H]2C)C[C@H](O)[C@@H]1O` [Digitoxin] (0.16 µM), the “perturbation Mahalanobis distance” value is 12.1 (active). Still for that read-out and setting: the result for `CC12CC3CC(C)(C1)CC(N)(C3)C2` [Memantine] (1.3 µM) reads 4.28; that for `NC(=O)c1ncn([C@@H]2O[C@H](CO)[C@@H](O)[C@H]2O)n1` [Ribavirin] (75.3 µM), 5.79.

As to `CCCCN1C[C@H](O)[C@@H](O)[C@H](O)[C@H]1CO` [Miglustat] (92.6 µM), the “perturbation Mahalanobis distance” value is 2.56. Still for that read-out and setting: the result for `CCCc1cc(=O)[nH]c(=S)[nH]1` [Propylthiouracil] (90 µM) reads 2.49. On the same count and under the same terms, the result for `CCN(CC)C(=O)N1CCN(C)CC1` [Diethylcarbamazine] (6.3 µM) reads 2.96; that for `O=C(O)c1cnccn1` [Pyrazinoic Acid] (604.4 µM), 2.79. Still for that read-out and setting: under `COc1cc2nc(N3CCN(C(=O)C4CCCO4)CC3)nc(N)c2cc1OC` (stereo unspecified) [Terazosin] (1 µM) stands 2.35; under `COCc1c(C(C)C)nc(C(C)C)c(/C=C/[C@@H](O)C[C@@H](O)CC(=O)O)c1-c1ccc(F)cc1` [Cerivastatin] (0.46 µM), 13.3 (active). `C[C@@H]1O[C@@]2(CS1)CN1CCC2CC1` [Cevimeline] (1.5 µM): the “perturbation Mahalanobis distance” value was 3.07. On the same count and under the same terms, the result for `COc1ccc2c3c1O[C@H]1C[C@@H](O)C=C[C@@]31CCN(C)C2` [Galantamine] (20 µM) reads 2.14; that for `CN[C@H]1CC[C@@H](c2ccc(Cl)c(Cl)c2)c2ccccc21` [Sertraline] (3.3 µM), 2.81; that for `CC(=O)Nc1nnc(S(N)(=O)=O)s1` [Acetazolamide] (90 µM), 3.52.

The assay is the same for the next values; noted with them: screen batch: Batch2_Mahalanobis_Distance; 72 h.
Consider `COc1cc(C(=O)NCc2ccc(OCCN(C)C)cc2)cc(OC)c1OC` [Trimethobenzamide] (257.426.762 µM), for which the “perturbation Mahalanobis distance” value is 5.46. On the same count and under the same terms, under `CCC1(c2ccccc2)NC(=O)N(C)C1=O` (stereo unspecified) [Mephenytoin] (343.8 µM) stands 3.69; under `O=C1C(=O)c2ccccc2C(O)=C1C1CCC(c2ccc(Cl)cc2)CC1` (stereo unspecified) [Atovaquone] (37.9 µM), 1.78. Still for that read-out and setting: under `COc1cc2ncnc(Nc3ccc(F)c(Cl)c3)c2cc1OCCCN1CCOCC1` [Gefitinib] (34.7 µM) stands 3.28; under `COC(=O)[C@H](c1ccccc1Cl)N1CCc2sccc2C1` [Clopidogrel] (0.12 µM), 2.59.

Turning to `NC12CC3CC(CC(C3)C1)C2` [Amantadine] (19.85 µM), the “perturbation Mahalanobis distance” value is 3.87.

Consider `O=C1CC2(CCCC2)CC(=O)N1CCCCN1CCN(c2ncccn2)CC1` [Buspirone] (0.05 µM), for which the “perturbation Mahalanobis distance” value was 3.36. The same measure, in the same setting: the result for `CC/C(=C(\c1ccccc1)c1ccc(OCCN(C)C)cc1)c1ccccc1` [Tamoxifen] (6.7 µM) reads 2.63; that for `C[C@H]1O[C@@H](O[C@H]2[C@@H](O)C[C@H](O[C@H]3[C@@H](O)C[C@H](O[C@H]4CC[C@@]5(C)[C@H](CC[C@@H]6[C@@H]5CC[C@]5(C)[C@@H](C7=CC(=O)OC7)CC[C@]65O)C4)O[C@@H]3C)O[C@@H]2C)C[C@H](O)[C@@H]1O` [Digitoxin] (0.16 µM), 17.9 (active); that for `CC12CC3CC(C)(C1)CC(N)(C3)C2` [Memantine] (1.3 µM), 3.3. On the same count and under the same terms, the result for `NC(=O)c1ncn([C@@H]2O[C@H](CO)[C@@H](O)[C@H]2O)n1` [Ribavirin] (75.3 µM) reads 11.4 (active); that for `CCCCN1C[C@H](O)[C@@H](O)[C@H](O)[C@H]1CO` [Miglustat] (92.6 µM), 3.14. The same measure, in the same setting: under `CCCc1cc(=O)[nH]c(=S)[nH]1` [Propylthiouracil] (90 µM) stands 2.52. As to `CCN(CC)C(=O)N1CCN(C)CC1` [Diethylcarbamazine] (6.3 µM), the “perturbation Mahalanobis distance” value was 2.16.

In the case of `O=C(O)c1cnccn1` [Pyrazinoic Acid] (604.4 µM), the “perturbation Mahalanobis distance” value is 2.79. In the case of `COc1cc2nc(N3CCN(C(=O)C4CCCO4)CC3)nc(N)c2cc1OC` (stereo unspecified) [Terazosin] (1 µM), the “perturbation Mahalanobis distance” value is 2.82. Same read-out and setting: under `COCc1c(C(C)C)nc(C(C)C)c(/C=C/[C@@H](O)C[C@@H](O)CC(=O)O)c1-c1ccc(F)cc1` [Cerivastatin] (0.46 µM) stands 13.1 (active); under `C[C@@H]1O[C@@]2(CS1)CN1CCC2CC1` [Cevimeline] (1.5 µM), 3.45; under `COc1ccc2c3c1O[C@H]1C[C@@H](O)C=C[C@@]31CCN(C)C2` [Galantamine] (20 µM), 2.43. Same read-out and setting: the result for `CN[C@H]1CC[C@@H](c2ccc(Cl)c(Cl)c2)c2ccccc21` [Sertraline] (3.3 µM) reads 4.31; that for `CC(=O)Nc1nnc(S(N)(=O)=O)s1` [Acetazolamide] (90 µM), 2.44.
